Records with an inconclusive call do not appear. Activity calls are given as the source filed them. The calls were made as follows: active = hit-call score of the fitted dose curve at least 0.9, where 1 is the maximum; inconclusive = response in the unintended direction; inactive = score below 0.9.

Test [1] concerns the target human Phosphatase and Tensin Homolog (PTEN), PTEN (gene 5728) (UniProt P60484). The experiment in a line: NVS_ENZ_hPTEN: NovaScreen (NVS) Enzymatic Assay for human Phosphatase and Tensin Homolog (PTEN) (AID 2283203). The method in brief:
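Loss of fluorescent product signal after mobility-shift separation reports PTEN activity, recombinant human enzyme, 1 h after compound addition. Single 25 uM duplicate screen, then concentration-response on actives; DMSO baseline.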

The target in test [2] is human Matrix Metalloproteinase-9 (MMP9), MMP9 (gene 4318) (UniProt P14780). Description: NVS_ENZ_hMMP9: NovaScreen (NVS) Enzymatic Assay for human Matrix Metalloproteinase-9 (MMP9) (AID 2283190).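 Also: cell-free recombinant MMP9 protease activity read by fluorescent substrate signal; active means inhibition seen as loss of fluorescence signal versus DMSO.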 The method in brief:
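Screening concentration 25 uM, duplicate wells, then dose series for confirmation. Cell-free enzymatic reaction measured by fluorescence intensity 1 h post-dosing; decreased signal versus DMSO taken as activity.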

Test [3] addresses human Phosphoinositide 3-kinase alpha (PI3Ka), PIK3CA (gene 5290) (UniProt P42336). The experiment in a line: NVS_ENZ_hPI3Ka: NovaScreen (NVS) Enzymatic Assay for human Phosphoinositide 3-kinase alpha (PI3Ka) (AID 2283196). In short, it runs like this: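 Duplicate single-point screen (25 uM), then singleton dose-response (max 50 uM) for compounds meeting the threshold. Cell-free kinase reaction, 1 h; fluorescent mobility-shift readout.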

Test [4] deals with Tyrosine-protein phosphatase non-receptor type 11 (Homo sapiens) (UniProt Q06124). The experiment in a line: NVS_ENZ_hPTPN11: NovaScreen (NVS) Enzymatic Assay for human Protein Tyrosine Phosphatase Non-receptor Type 11 (PTPN11) (AID 2283202). In short, it runs like this: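 Compounds first tested in duplicate at 25 uM; those reaching ~30% inhibition rerun in singleton concentration-response, top 50 uM. Phosphatase activity measured after 0.5 h by fluorescence with mobility-shift separation, relative to DMSO.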

The target of test [5] is human Protein Tyrosine Phosphatase Non-receptor Type 2 (PTPN2), PTPN2 (gene 5771) (UniProt P17706). Description: NVS_ENZ_hPTPN2: NovaScreen (NVS) Enzymatic Assay for human Protein Tyrosine Phosphatase Non-receptor Type 2 (PTPN2) (AID 2283207). The method in brief:
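Activity measured as fluorescence after mobility-shift separation of substrate and product, 1 h after compound. Duplicate single-point 25 uM primary testing, concentration series for actives; inhibition scored as signal loss relative to DMSO baseline.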

Test [6] deals with Serine/threonine-protein phosphatase PP1-alpha catalytic subunit (Homo sapiens) (UniProt P62136). The experiment in a line: NVS_ENZ_hPPP1CA: NovaScreen (NVS) Enzymatic Assay for human Protein Phosphatase 1 Aatalytic subunit Alpha (PPP1CA) (AID 2283200). In short, it runs like this: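 Chemicals were first screened in duplicate at 25 uM, and those passing threshold (e.g. 30% inhibition) were run as concentration series to 50 uM. Cell-free recombinant protein, 1.33 h read, fluorescent substrate/product mobility-shift detection, normalised to DMSO.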
Sequence of Serine/threonine-protein phosphatase PP1-alpha catalytic subunit (Homo sapiens) (P62136 whole entry, looked up): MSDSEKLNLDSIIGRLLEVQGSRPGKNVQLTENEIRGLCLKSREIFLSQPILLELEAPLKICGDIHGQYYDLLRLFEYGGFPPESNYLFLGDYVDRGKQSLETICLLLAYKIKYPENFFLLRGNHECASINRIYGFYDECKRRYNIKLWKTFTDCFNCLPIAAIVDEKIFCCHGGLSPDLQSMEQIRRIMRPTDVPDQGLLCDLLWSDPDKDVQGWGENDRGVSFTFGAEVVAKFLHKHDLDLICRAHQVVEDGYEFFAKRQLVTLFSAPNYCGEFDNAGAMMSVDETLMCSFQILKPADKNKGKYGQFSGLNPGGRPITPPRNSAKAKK

For test [7], the target named is Tyrosine-protein phosphatase non-receptor type 14 (Homo sapiens) (UniProt Q15678). The experiment in a line: NVS_ENZ_hPTPN14: NovaScreen (NVS) Enzymatic Assay for human Protein Tyrosine Phosphatase Non-receptor Type 14 (PTPN14) (AID 2283206). The method in brief:
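Fluorescent substrate turnover by recombinant human PTPN14 was measured 0.5 h after compound addition, with substrate and product separated by mobility shift. Single-point screening at 25 uM, then concentration-response up to 50 uM for chemicals meeting threshold (e.g., 30% inhibition).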

For test [8], the target named is human Protein Tyrosine Phosphatase Non-receptor Type 4 (PTPN4), PTPN4 (gene 5775) (UniProt P29074). Description: NVS_ENZ_hPTPN4: NovaScreen (NVS) Enzymatic Assay for human Protein Tyrosine Phosphatase Non-receptor Type 4 (PTPN4) (AID 2283208). In short, it runs like this:
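Screened in duplicate at 25 uM, with hits then titrated to a top concentration of 50 uM. Recombinant Sf9-derived PTPN4 turnover was read by fluorescence with electrophoretic separation, 1.33 h after compound addition. DMSO served as baseline.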

In test [9] the target is human Phosphodiesterase 4A1 (PDE4A1), PDE4A (gene 5141) (UniProt P27815). The experiment in a line: NVS_ENZ_hPDE4A1: NovaScreen (NVS) Enzymatic Assay for human Phosphodiesterase 4A1 (PDE4A1) (AID 2283191). In short, it runs like this: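 Fluorescent substrate turnover by recombinant PDE4A1 read after 1 h by mobility-shift separation. Primary duplicate screen at 25 uM; hits retested in concentration series with a 50 uM maximum, relative to DMSO.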
Sequence of human Phosphodiesterase 4A1 (PDE4A1), PDE4A (gene 5141) (P27815 whole entry, looked up): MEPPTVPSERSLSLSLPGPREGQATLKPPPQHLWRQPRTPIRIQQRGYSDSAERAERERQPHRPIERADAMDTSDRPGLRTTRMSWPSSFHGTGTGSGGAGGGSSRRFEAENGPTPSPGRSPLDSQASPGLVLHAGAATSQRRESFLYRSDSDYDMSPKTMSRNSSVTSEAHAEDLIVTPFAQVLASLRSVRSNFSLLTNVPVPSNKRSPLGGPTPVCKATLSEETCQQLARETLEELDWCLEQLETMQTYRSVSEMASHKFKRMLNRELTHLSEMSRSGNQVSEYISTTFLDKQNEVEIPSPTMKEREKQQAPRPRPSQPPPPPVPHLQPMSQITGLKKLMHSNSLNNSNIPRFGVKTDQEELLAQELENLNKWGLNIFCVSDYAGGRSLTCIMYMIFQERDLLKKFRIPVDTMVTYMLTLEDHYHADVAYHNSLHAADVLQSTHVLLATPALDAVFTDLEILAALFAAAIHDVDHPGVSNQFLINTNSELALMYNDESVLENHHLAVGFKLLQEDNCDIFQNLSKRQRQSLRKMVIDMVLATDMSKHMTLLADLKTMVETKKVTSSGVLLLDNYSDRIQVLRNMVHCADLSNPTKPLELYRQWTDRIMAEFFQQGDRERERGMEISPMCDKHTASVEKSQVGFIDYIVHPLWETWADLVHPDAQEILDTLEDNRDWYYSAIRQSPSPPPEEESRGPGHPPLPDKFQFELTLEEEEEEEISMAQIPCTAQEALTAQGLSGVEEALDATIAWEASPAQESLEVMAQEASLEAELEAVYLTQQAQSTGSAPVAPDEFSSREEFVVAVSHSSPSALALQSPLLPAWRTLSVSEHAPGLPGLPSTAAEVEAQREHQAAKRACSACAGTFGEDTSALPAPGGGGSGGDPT

Test [10] deals with human Phosphodiesterase 5 (PDE5), PDE5A (gene 8654) (UniProt O76074). Description: NVS_ENZ_hPDE5: NovaScreen (NVS) Enzymatic Assay for human Phosphodiesterase 5 (PDE5) (AID 2283194). In short, it runs like this:
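Screening began in duplicate at 25 uM, with actives taken into concentration-response. Enzyme activity of recombinant PDE5 toward its substrate was measured at 1 h by fluorescence mobility-shift detection, relative to DMSO controls.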

The target of test [11] is human Mitogen- and Stress-activated Protein Kinase-1 (Msk1), RPS6KA5 (gene 9252) (UniProt O75582). Description: NVS_ENZ_hMsk1: NovaScreen (NVS) Enzymatic Assay for human Mitogen- and Stress-activated Protein Kinase-1 (Msk1) (AID 2283187). In short, it runs like this:
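Chemicals first run in duplicate at 25 uM, with actives followed up in singleton concentration series to 50 uM maximum. Enzyme activity came from substrate/product mobility-shift separation with fluorescence detection after 1 h incubation of the recombinant protein.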

Test [12] addresses cAMP-dependent protein kinase catalytic subunit alpha (Homo sapiens) (UniProt P17612). The experiment in a line: NVS_ENZ_hPKA: NovaScreen (NVS) Enzymatic Assay for human Protein Kinase A (PKA) (AID 2283192). The method in brief:
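Cell-free kinase activity read by fluorescence after mobility-shift separation of substrate and product, 1 h post-dosing. Single-concentration duplicate screen (25 uM) preceded singleton concentration series (top 50 uM); loss of signal versus DMSO.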

Test [13] concerns the target Tyrosine-protein phosphatase non-receptor type 13 (Homo sapiens) (UniProt Q12923). The experiment in a line: NVS_ENZ_hPTPN13: NovaScreen (NVS) Enzymatic Assay for human Protein Tyrosine Phosphatase Non-receptor Type 13 (PTPN13) (AID 2283205). The method in brief: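 Screened first at a single 25 uM in duplicate; compounds passing the threshold (e.g. 30% inhibition) were rerun in concentration series, top 50 uM. Recombinant enzyme, fluorescent substrate, mobility-shift separation, 0.5 h read. Data fitted as inhibition relative to DMSO.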

The target of test [14] is human NIMA (Never In Mitosis Gene A)-Related Kinase 2 (NEK2), NEK2 (gene 4751) (UniProt P51955). The experiment in a line: NVS_ENZ_hNEK2: NovaScreen (NVS) Enzymatic Assay for human NIMA (Never In Mitosis Gene A)-Related Kinase 2 (NEK2) (AID 2283188). In short, it runs like this: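 Compounds were first screened in duplicate at 25 uM, with actives followed up in concentration series. Recombinant NEK2 activity, cell-free, was read 1 h after dosing by fluorescence intensity after mobility-shift separation. Signal loss was scored against DMSO.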

The target of test [15] is human Phosphodiesterase 10 (PDE10), PDE10A (gene 10846) (UniProt Q9Y233). Description: NVS_ENZ_hPDE10: NovaScreen (NVS) Enzymatic Assay for human Phosphodiesterase 10 (PDE10) (AID 2283195). The method in brief:
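Biochemical single-readout PDE10A assay, cell-free, extracted protein. Compounds first screened at 25 uM in duplicate, hits then titrated to 50 uM max. Activity measured after 1 h; loss-of-signal fitted against DMSO negative control.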

Test [16] addresses human Protein Tyrosine Phosphatase Non-receptor Type 1 (PTPN1), PTPN1 (gene 5770) (UniProt P18031). Description: NVS_ENZ_hPTPN1: NovaScreen (NVS) Enzymatic Assay for human Protein Tyrosine Phosphatase Non-receptor Type 1 (PTPN1) (AID 2283201). The method in brief: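 Chemicals were first tested in duplicate at 25 uM, and those passing threshold went on to singleton concentration series topping at 50 uM. Recombinant enzyme, specific substrate, product separated by mobility shift, fluorescence read at 1.33 h; activity loss relative to DMSO.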

Sequence of human Phosphatase and Tensin Homolog (PTEN), PTEN (gene 5728) (P60484 whole entry, looked up): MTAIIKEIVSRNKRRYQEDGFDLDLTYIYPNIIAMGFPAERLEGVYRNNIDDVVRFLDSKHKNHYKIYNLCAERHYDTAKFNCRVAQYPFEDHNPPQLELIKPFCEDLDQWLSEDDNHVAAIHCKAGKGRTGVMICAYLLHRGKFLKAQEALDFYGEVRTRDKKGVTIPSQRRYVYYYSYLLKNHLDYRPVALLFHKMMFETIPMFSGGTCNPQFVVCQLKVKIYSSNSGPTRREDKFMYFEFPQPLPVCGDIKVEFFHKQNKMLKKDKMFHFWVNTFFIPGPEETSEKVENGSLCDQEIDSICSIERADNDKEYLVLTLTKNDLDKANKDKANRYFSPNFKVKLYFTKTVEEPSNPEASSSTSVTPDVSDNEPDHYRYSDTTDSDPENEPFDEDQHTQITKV
Sequence of human Protein Tyrosine Phosphatase Non-receptor Type 2 (PTPN2), PTPN2 (gene 5771) (P17706 whole entry, looked up): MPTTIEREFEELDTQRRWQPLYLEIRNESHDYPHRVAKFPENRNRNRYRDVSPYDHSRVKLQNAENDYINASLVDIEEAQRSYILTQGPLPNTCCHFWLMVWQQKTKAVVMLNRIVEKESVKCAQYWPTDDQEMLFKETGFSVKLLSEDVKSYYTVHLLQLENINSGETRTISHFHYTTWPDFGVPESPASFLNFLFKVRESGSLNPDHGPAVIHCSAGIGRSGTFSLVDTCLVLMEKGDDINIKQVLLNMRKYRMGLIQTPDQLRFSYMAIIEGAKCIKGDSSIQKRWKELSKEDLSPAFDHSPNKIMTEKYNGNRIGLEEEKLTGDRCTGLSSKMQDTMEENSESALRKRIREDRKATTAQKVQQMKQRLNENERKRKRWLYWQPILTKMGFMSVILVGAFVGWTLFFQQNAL
Sequence of human Phosphoinositide 3-kinase alpha (PI3Ka), PIK3CA (gene 5290) (P42336 whole entry, looked up): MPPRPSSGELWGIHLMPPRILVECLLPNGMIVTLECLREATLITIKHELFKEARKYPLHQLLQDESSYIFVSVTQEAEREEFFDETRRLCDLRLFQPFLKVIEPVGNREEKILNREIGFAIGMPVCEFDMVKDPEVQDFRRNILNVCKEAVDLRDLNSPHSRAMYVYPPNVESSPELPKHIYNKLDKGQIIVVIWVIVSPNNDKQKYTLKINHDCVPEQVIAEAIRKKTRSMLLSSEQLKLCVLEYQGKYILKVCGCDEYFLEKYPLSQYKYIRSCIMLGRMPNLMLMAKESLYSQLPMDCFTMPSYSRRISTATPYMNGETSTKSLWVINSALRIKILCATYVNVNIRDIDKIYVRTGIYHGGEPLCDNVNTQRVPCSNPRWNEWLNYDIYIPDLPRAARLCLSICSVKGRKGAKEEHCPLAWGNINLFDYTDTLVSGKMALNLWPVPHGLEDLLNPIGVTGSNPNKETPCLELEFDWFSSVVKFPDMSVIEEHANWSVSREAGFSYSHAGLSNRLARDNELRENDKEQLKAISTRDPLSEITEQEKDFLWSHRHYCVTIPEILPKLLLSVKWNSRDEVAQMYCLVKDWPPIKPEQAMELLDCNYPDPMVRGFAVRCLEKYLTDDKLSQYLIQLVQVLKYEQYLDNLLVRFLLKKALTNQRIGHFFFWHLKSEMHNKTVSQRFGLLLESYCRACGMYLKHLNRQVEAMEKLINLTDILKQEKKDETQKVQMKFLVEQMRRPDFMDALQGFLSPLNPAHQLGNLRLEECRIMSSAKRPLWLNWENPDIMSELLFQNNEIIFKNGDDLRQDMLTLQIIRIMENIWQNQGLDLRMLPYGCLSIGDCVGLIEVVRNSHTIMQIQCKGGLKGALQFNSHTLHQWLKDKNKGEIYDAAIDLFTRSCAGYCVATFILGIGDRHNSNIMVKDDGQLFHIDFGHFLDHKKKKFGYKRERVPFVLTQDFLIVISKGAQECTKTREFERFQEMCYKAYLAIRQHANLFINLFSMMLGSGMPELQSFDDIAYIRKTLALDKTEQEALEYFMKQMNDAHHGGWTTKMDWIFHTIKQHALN
Sequence of human Protein Tyrosine Phosphatase Non-receptor Type 4 (PTPN4), PTPN4 (gene 5775) (P29074 whole entry, looked up): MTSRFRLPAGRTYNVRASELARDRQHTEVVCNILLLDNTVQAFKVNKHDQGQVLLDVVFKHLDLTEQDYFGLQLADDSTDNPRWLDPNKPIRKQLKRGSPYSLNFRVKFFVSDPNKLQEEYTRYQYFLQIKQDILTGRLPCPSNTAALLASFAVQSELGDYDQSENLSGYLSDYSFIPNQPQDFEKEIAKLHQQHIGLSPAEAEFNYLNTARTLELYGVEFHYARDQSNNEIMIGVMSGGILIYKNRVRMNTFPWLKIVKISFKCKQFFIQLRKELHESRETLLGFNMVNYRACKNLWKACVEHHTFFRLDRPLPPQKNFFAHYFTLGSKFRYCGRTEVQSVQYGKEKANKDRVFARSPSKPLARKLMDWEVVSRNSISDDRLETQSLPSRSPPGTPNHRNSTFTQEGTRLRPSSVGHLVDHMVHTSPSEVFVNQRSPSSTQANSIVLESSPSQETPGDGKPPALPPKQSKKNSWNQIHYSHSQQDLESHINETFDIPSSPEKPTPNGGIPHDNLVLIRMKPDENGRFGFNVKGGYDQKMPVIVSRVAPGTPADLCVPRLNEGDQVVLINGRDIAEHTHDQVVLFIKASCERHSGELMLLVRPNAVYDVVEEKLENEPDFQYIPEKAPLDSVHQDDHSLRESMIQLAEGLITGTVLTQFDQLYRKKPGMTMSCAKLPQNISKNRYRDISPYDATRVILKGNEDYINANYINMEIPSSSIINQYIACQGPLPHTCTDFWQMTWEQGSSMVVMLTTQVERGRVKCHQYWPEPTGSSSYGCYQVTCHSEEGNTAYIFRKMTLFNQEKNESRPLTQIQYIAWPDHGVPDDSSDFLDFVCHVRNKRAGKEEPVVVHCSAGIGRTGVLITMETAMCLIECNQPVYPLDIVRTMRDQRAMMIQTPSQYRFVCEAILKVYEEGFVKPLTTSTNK
Sequence of human Matrix Metalloproteinase-9 (MMP9), MMP9 (gene 4318) (P14780 whole entry, looked up): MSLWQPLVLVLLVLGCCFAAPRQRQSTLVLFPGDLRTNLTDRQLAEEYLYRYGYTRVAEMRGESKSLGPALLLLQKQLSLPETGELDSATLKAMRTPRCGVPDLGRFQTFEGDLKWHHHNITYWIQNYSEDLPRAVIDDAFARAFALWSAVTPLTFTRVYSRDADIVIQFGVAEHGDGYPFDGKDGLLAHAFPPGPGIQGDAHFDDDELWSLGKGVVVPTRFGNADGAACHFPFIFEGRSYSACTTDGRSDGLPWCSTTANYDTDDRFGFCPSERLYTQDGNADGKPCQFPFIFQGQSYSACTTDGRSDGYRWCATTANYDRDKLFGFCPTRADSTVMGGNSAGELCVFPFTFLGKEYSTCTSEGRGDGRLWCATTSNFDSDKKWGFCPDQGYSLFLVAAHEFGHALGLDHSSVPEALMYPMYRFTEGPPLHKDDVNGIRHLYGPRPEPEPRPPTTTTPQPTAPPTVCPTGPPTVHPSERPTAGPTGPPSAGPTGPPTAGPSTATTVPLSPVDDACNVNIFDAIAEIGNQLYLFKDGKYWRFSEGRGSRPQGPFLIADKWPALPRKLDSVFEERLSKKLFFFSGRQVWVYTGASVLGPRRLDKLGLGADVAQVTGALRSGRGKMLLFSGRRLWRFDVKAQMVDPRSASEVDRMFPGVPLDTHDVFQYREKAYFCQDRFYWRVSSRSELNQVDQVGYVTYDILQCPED

Regarding `ClC1C(Cl)C(Cl)C(Cl)C(Cl)C1Cl` (centres undefined), in [1], the molecule was called inactive.

As usually defined, the AC50 is the concentration giving half of the maximal activity seen. Regarding `CC[C@H](C)[C@H]1O[C@]2(C=C[C@@H]1C)C[C@@H]1C[C@@H](C/C=C(\C)[C@@H](O[C@H]3C[C@H](OC)[C@@H](O[C@H]4C[C@H](OC)[C@@H](O)[C@H](C)O4)[C@H](C)O3)[C@@H](C)/C=C/C=C3\CO[C@@H]4[C@H](O)C(C)=C[C@@H](C(=O)O1)[C@]34O)O2` (tested in a mixture with another compound), the figures for the AC50 in test [2], in test [3] and in [5] were 5.22 µM (active), 5.57 µM (active) and 41.1 µM (active), respectively. The result in test [4] was inactive.

Regarding `CCN(CC)C(=O)SCc1ccc(Cl)cc1`, the outcome in [3] was inactive.

As for `O=[N+]([O-])c1c(Cl)c(Cl)c(Cl)c(Cl)c1Cl`, the molecule was called inactive in test [6].

Consider `C[C@H]1[C@H](c2ccc(Cl)cc2)SC(=O)N1C(=O)NC1CCCCC1`, for which the outcome in test [7] was inactive.

Turning to `N#CN`, the outcome in [6] was inactive.

Regarding `CNC(=O)CSP(=S)(OC)OC`, the call in test [2] was inactive.

Take `CC(C)(C)C(O)/C(=C\c1ccc(Cl)cc1Cl)n1cncn1` (centres undefined): the molecule was classed as inactive in [5].

As to `O=[N+]([O-])/N=C1\NCCN1Cc1ccc(Cl)nc1`, in test [3], the outcome was inactive.

On to `CN1CSC(=S)N(C)C1`, for which the outcome in test [2], in test [5] and in test [8] was inactive.

Consider `CCCN(CCOc1c(Cl)cc(Cl)cc1Cl)C(=O)n1ccnc1`, for which the AC50 in test [9] is 7.79 µM (active); in test [10] it was 9.58 µM (active).

`CCS(=O)(=O)c1cccnc1S(=O)(=O)NC(=O)Nc1nc(OC)cc(OC)n1`: the call in test [3] and in test [1] was inactive.

Consider `Oc1ccc(Cl)cc1Cc1ccccc1`, for which the call in test [2], in [9], in test [10] and in test [3] was inactive.

For the molecule `O=C1c2ccccc2C(=O)N1SC(Cl)(Cl)Cl`, the molecule was called inactive in [5] and in [8].

On to `COC(=O)c1ccccc1S(=O)(=O)NC(=O)N(C)c1nc(C)nc(OC)n1`, for which the outcome in test [11], in test [12], in test [6], in test [13], in test [5] and in test [8] was inactive. In addition, the AC50 in test [9] is 25 µM (active).

`N#Cc1c(Cl)c(Cl)c(Cl)c(C#N)c1Cl`: the result in test [14], in test [15], in [16] and in test [1] was inactive. Further, the results for the concentration at half-maximal activity (AC50) in [10], in [3] and in test [4] were 31.8 µM (active), 33.1 µM (active) and 40 µM (active), respectively.

Values taken from PubChem BioAssay (EPA / NIEHS).
